# TROY signal inh = TROY signaling inhibition. actives 0.98% (n = 360,000). inhibition, % at 10 µM. AID 1347056. Q293 LMP1-TROYcd NF-kB luciferase reporter, 4 h;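 active means compounds whose plate-normalised and pattern-corrected inhibition of the luciferase reporter signal at the single screening dose is 50% or more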
# Shn3 3UTR inh = Schnurri-3 reporter inhibition in Clone20 osteoblasts | Clone20 osteoblast Shn3 3'UTR firefly luciferase, 24 h | inhibition, % at 12.5 µM | actives 0.52% (n = 360,000) | AID 588674;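 active means mean inhibition of at least 75% with every replicate also reaching 75%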;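 further: 0% = median of neutral control wells and 100% = pilot-screen positive control compound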
# TRPM1 prom inh = MITF TRPM1 promoter inhibition in SK-MEL-5 cells; AID 488899; inhibition, % at 12.5 µM; SK-MEL-5 TRPM1 promoter luciferase, 24 h; actives 0.83% (n = 330,000);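 active means mean inhibition across replicates of 60% or more, whatever share of single replicates reaches that level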
# TWEAK-Fn14 inh = blocks TWEAK-Fn14 interaction in a reporter cell assay | TWEAK-stimulated Fn14 reporter cells, luciferase luminescence, 8 h | inhibition, % at 10 µM | actives 2% (n = 360,000) | AID 1159606; in the data active means inhibition above about 50%
# LMP1 NFkB inh = inhibitors of Epstein-Barr LMP1-induced NF-kappaB reporter. LMP1-induced NF-kappaB luciferase reporter cells, luminescence. inhibition, % at 12.5 µM. AID 504558. actives 0.69% (n = 350,000); in the data active means inhibition above about 41%;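 further: 0% = neutral control wells and 100% = reference inhibitor control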
# Peg3 prom inh-1 = inhibitors of Peg3 promoter | AID 588405 | actives 1.7% (n = 360,000) | inhibition, % at 20 µM | HeLa PEG-Prom luciferase reporter, luminescence, overnight;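 active means inhibition of at least 50% at 20 µM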
# Peg3 prom inh-2 = confirmation of Peg3 promoter inhibitors. shares compounds with Peg3 prom inh-1. HeLa PEG-Prom luciferase reporter, luminescence, overnight. inhibition, % at 20 µM. actives 84% (n = 1,300);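 active means at 20 µM dose, 40% or more inhibition averaged across four replicates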
# * marks the source's active call; other numbers are inactive results; . = no result given. In the library only some 4.1% were active in any assay of this set; here they are far more common.
SMILES,TROY signal inh,Shn3 3UTR inh,TRPM1 prom inh,TWEAK-Fn14 inh,LMP1 NFkB inh,Peg3 prom inh-1,Peg3 prom inh-2
C=CCn1c2ccccc2c(=O)c2cc(C#CC[C@@H](C)O)ccc21,-122,-100,-89,-132,-25,-277,.
COc1cccc(Nc2nc(C(N)Cc3ccccc3)cs2)n1 (centres undefined),-19,4,.,16,.,89*,96*
Cc1ccc(C(=O)Nc2ccc3c(c2)OCCO3)c(C)c1,59*,57,66*,85*,58*,68*,35
CSc1cccc(NC(=O)CNS(=O)(=O)c2ccccc2)c1,-15,-7,-11,1,-8,-25,.
CCc1nc2ccc(C(=O)Nc3cccc(OCC(=O)N(C)C)c3)cn2c1N(C)Cc1ccc(OC)cc1,5,39,.,4,.,72*,42*
O=C(N/N=C/c1sc(N2CCOCC2)nc1-c1ccccc1)c1cccc(S(=O)(=O)N2CCCC2)c1,10,90*,52,51*,11,66*,66*
NS(=O)(=O)c1ccc(CCNC(=O)C(c2ccccc2)c2ccccc2)cc1,4,3,6,17,6,12,.
O=C(NC(c1ccc(F)cc1)c1ccc2ccccc2n1)C1CCN(Cc2cccc(C(F)(F)F)c2)CC1 (centres undefined),45,58,.,39,.,78*,85*
O=C(NC(=S)Nc1ccc(CN2CCOCC2)cc1)c1ccc2c(c1)OCCO2,17,.,-8,-17,-12,-104,.
COc1cc(N=Nc2c(O)c3ccccc3[nH]c2=O)c(OC)cc1N=Nc1ccccc1,36,-4,26,1,11,59*,83*
O=C(N/N=C/c1cc([N+](=O)[O-])ccc1O)c1ccc(COc2ccc3c(c2)CCC3)o1,-25,88*,47,-11,-48,52*,45*
Cc1ccccc1CNC(=O)C1CCCN(c2nnc(C)c3c(C)n(-c4ccccc4)nc23)C1 (centres undefined),28,-11,82*,-16,-3,63*,81*
Cc1c2ccccc2nc2ccccc12,9,5,1,5,6,-3,.
CCCCn1c(NC(=O)CC)c(C#N)c2nc3ccccc3nc21,-3,-14,8,-9,6,22,.
O=C(Nc1ccc2ncccc2c1)c1cccc(Br)c1,-55,-83,-38,-24,-26,-339,.
O=C(O)CCN1C(=O)C2C3C=CC(C2C1=O)C1C(=O)N(CCC(=O)O)C(=O)C31 (centres undefined),5,18,-16,-40,.,-2,.
CC(=O)Nc1cccc(-c2ccnc3c2CC(C)(C(=O)Nc2cccc(C(F)(F)F)c2)O3)c1 (centres undefined),27,23,.,21,.,52*,62*
CC(C)C(c1nnnn1Cc1ccccc1)N(Cc1ccco1)Cc1cccs1 (centres undefined),11,29,4,16,-7,24,.
COc1ccccc1CCNC(=O)C1CCN(c2nnc(C)c3c(C)n(-c4ccc(C)cc4)nc23)CC1,-3,32,77*,-21,-9,89*,78*
COc1ccc(S(=O)(=O)N2CCOCC2)cc1C(=O)N1CCCC1,0,8,4,3,-2,0,.
O=C(COC(=O)CCC(=O)c1ccc(F)cc1)Nc1ccc2[nH]c(=O)[nH]c2c1,-4,9,-6,7,-3,13,.
C[C@H](O)C#Cc1cnc2c(c1)C(=O)N([C@H](C)CO)C[C@@H](C)[C@@H](CN(C)Cc1ccc(-c3ccccc3)cc1)O2,-16,-19,.,40,-8,-7,.
CC(C)(C)OC(=O)CC[C@@H](C(=O)NCCCCCCCCCCC(=O)N1CCN(C(=O)OC(C)(C)C)CC1)n1cc(CCCCCNC(=O)OC(C)(C)C)nn1,-14,31,12,13,6,2,.
Cn1ccc2c(-c3cncc4ccccc34)cc3c(c21)C1CCC3C1 (centres undefined),6,0,.,7,.,12,.
C[C@H](O)[C@@H]1C(=O)N2CCc3ccc(N4CCN(C)CC4)cc3[C@@H]2C[C@@H]1N(C)C(=O)c1ccco1,5,-2,.,-3,0,17,.
SMILES,TROY signal inh,Shn3 3UTR inh,TRPM1 prom inh,TWEAK-Fn14 inh,LMP1 NFkB inh,Peg3 prom inh-1,Peg3 prom inh-2
CN=c1scc(-c2ccccc2F)n1/N=C/c1ccc[nH]1,83*,73,90*,105*,82*,91*,92*
COC(=O)c1c(NC(=O)c2ccc([N+](=O)[O-])o2)sc2c1CCN(C(C)C)C2,-2,4,63*,-32,39,94*,69*
COc1ccc(-c2c(-c3cc(OC)cc(OC)c3)n(C)c3ccc(-c4ccc(S(N)(=O)=O)cc4)cc23)cc1,8,24,6,-41,11,53*,30
CC(OC(=O)CCNS(=O)(=O)c1cccs1)C(=O)Nc1ccc(S(N)(=O)=O)cc1 (centres undefined),-15,-5,6,14,0,-2,.
CCOC(=O)c1c(NC(=O)c2ccc(S(=O)(=O)N3CCOCC3)cc2)sc2c1CC(C)(C)NC2(C)C,0,-10,1,-16,-13,53*,9
N#CCCN(C(=O)COC(=O)CCc1nc2ccccc2c(=O)[nH]1)c1ccccc1F,3,0,13,1,-1,1,.
COc1cc2c(cc1OC)C(SC)=NC1(CCCC1)C2,-10,15,87*,12,3,64*,-30
O=S(=O)(c1cccs1)N1CCN(c2ccnc3cc(Cl)ccc23)CC1,37,9,3,18,21,51*,69*
COc1cccc(-c2nc(NCc3cccnc3)c3ccccc3n2)c1O,-49,-30,0,-23,-27,-16,.
COc1ccccc1NC(=O)CCCN1C(=O)C2CC=CCC2C1=O (centres undefined),-5,0,1,11,2,12,.
CCCc1nnc(NC(=O)CCC(=O)N2CCC(C)CC2)s1,1,-19,-6,3,9,17,.
O=C(C1CCCN(c2ncnc3c2nc2n3CCCCC2)C1)N1CCN(c2ccccc2F)CC1 (centres undefined),17,16,14,30,-1,37,.
COc1cccc(C(c2nnnn2CCc2ccccc2)N2CCN(c3ccccc3)CC2)c1OC (centres undefined),0,25,1,-11,16,51*,34
CCc1ccc(C(O)(CNCc2ccccc2)c2ccccc2)cc1 (centres undefined),-10,60,4,-4,0,-23,.
COc1ccc(-c2nc(SCC(=O)N(CC(C)C)c3c(N)n(Cc4ccccc4)c(=O)[nH]c3=O)n[nH]2)cc1,4,-11,6,8,-7,-12,.
COc1ccc2[nH]c3c(c2c1)CCN1C(=O)C(CC(=O)NCCCN(C)C)C[C@H](C(=O)N2CCCCC2)[C@@]31CCc1ccccc1 (some centres undefined),3,0,-16,3,3,28,.
CC(C)CC(N)c1csc(Nc2ccc(C(=O)N(C)Cc3ccccc3)cn2)n1 (centres undefined),-10,35,.,4,.,60*,85*
C#CCNC(=O)C[C@@H]1C[C@@]2(C(=O)OC)CCCCC=C2N(CCC2=CCCCC2)C1=O,-12,.,.,6,.,.,.
